# High-throughput results as filed in PubChem BioAssay.
# Only some compounds are listed: those with a hit (about 2.4% of all), similar ones and a draw of the others.
# D2 ag-1: D2 dopamine receptor (human) agonism; P14416; AID 485358; activation, % at 2 µM; actives 0.53% (n = 340,000); HEK293 T-REx D2 cells, calcium flux agonist mode;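 active = activation over 3 SD above normal in the single-dose calcium agonist read, cut at about 30% in these data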; note: 0% is about no effect
# Target sequence (P14416 whole entry, looked up): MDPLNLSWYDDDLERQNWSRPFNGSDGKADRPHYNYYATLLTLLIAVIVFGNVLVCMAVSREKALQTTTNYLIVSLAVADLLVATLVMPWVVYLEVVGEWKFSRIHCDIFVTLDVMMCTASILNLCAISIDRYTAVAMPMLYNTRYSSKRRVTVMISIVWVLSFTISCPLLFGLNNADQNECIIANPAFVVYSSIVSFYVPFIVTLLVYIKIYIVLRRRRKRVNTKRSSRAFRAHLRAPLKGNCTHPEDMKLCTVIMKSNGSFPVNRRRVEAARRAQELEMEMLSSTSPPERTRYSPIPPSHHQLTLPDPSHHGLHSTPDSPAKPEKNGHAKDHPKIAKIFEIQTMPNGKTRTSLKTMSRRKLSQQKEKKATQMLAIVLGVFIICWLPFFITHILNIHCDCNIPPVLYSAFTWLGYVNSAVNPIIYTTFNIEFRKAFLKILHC
#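 Agonism scored from kinetic calcium signal (1 read/sec, 180 s) following compound pin transfer, after a 10 s baseline. Cells: HEK293 Trex line expressing inducible D2 receptor coupled to calcium, dye-loaded after overnight culture at 30 C.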
# D2 antag: antagonists of human D2 dopamine receptor | HEK293 TREx D2 cells, calcium flux, dopamine EC80 | actives 2% (n = 340,000) | inhibition, % at 10 µM | P14416; in the data active = inhibition above about 30%; inactive = below that, where a call was filed; note: 0% is about no effect
#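 Tetracycline-induced HEK293 T-REx cells expressing D2 force-coupled to calcium signalling were dye-loaded, exposed to compound for 180 s, then challenged with an EC80 of dopamine; calcium flux was followed kinetically for a further 180 s.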
# D2 ag-2: activates the human D2 dopamine receptor. P14416. DiscoveRx PathHunter D2 beta-arrestin, luminescence, 90 min; 100% = 57 uM dopamine signal. activation, % (concentration not given with the values). actives 0.084% (n = 360,000); in the data active = activation above about 40%
#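 DiscoveRx PathHunter D2 beta-arrestin cells (2,100/well) attached overnight, then compound-stimulated 90 min at 37 C in HBSS/10 mM HEPES/0.1% Tween-20 buffer; beta-galactosidase complementation read by luminescence after 1 h at ambient temperature. Dopamine 57 uM final (EC100) as control.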
# D2 PAM-1: human D2 receptor positive allosteric modulation; actives 0.23% (n = 360,000); potentiation, % (no concentration beside the values); DiscoveRx D2 beta-arrestin cells, luminescence, 90 min; 100% = 57 uM dopamine signal; in the data active = potentiation above about 50%
#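 PathHunter D2 cells, attached overnight at 37 deg C, received compound in DMSO plus dopamine at EC20 (50 nM final) for 90 min at 37 deg C. Beta-arrestin recruitment was read as luminescence after 1 h with detection reagent at ambient temperature.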
# D2 PAM-2: positively modulates the human D2 dopamine receptor allosterically | P14416 | HEK293 T-REx D2, calcium flux, EC20 dopamine potentiation | potentiation, % at 10 µM | actives 0.34% (n = 340,000) | AID 485347;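 active = potentiation over 3 SD above the plate norm, cut at about 30% in these data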; note: 0% is about no effect
#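 Potentiation of an EC20 dopamine calcium response measured kinetically over 180 s, after a preceding 180 s compound-only read flagging agonists. Cells: inducible Hek293 Trex D2 line, 4000/well, cultured overnight at 30 C before dye loading.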
# * hit, by the source's call; u = inconclusive; x = no result given.
SMILES,D2 ag-1,D2 antag,D2 ag-2,D2 PAM-1,D2 PAM-2
Cc1oc(-c2ccc(Cl)cc2)nc1CSCC(=O)NC1CCN(Cc2ccccc2)CC1,0,56*,-3,-34,-10
CCOc1ccc(NS(=O)(=O)c2ccc3c(c2)NC(=O)CCS3)cc1,-1,x,x,x,14
CCCCNC(=O)c1ccc(CS(=O)(=O)c2ccc(C)cc2)o1,0,-3,0,-4,7
O=S(=O)(NCCc1cn2ccccc2n1)c1ccc(-c2ccccc2)cc1,0,1,1,-5,2
CC(C)C[C@H](NC(=O)N1CCN(c2ccccc2)CC1)C(=O)O,x,x,2,0,x
N/C(=N\OS(=O)(=O)c1ccccc1)c1ccncc1,-1,0,u,96*,2
O=C(N/N=C/c1ccco1)c1cc(-c2ccccc2)nc2ccccc12,0,37*,-3,-35,-20
CN(CCOc1ccccc1)CC(O)COc1ccccc1 (stereo not drawn),2,51*,-4,-16,-29
Cc1cc(Br)ccc1NC(=O)c1cn(C2CCCC2)c(=O)c2c1c1ccccc1n2C,0,x,x,x,19
N#Cc1ccc(CSc2nc(N)cc(=O)[nH]2)cc1,-1,-1,0,-13,2
CC(=O)Nc1ccc(S(=O)(=O)N2CCN(Cc3csc(C)n3)CC2)cc1,0,-7,-5,53*,9
Nc1ccc2nc3c(=O)n(CCc4ccccc4)c(=O)[nH]c3nc2c1,95*,-45,6,27,-11
NS(=O)(=O)c1ccc(NC(=S)Nc2ccn(Cc3cccc4ccccc34)n2)cc1,0,42*,-3,-6,-19
Cc1cccc(NC(=O)CCNC(=O)c2ccccc2)c1,-4,35*,0,-2,6
O=C(Nc1ccnn1C1CCN(C/C=C/c2ccccc2)CC1)c1cccc(F)c1,3,-4,0,-31,-7
CCCCC(=NCCc1c(C)[nH]c2ccc(OC)cc12)C1=C(O)CC(c2ccccc2)CC1=O (stereo not drawn),6,-13,2,-20,33*
COc1cc(/C=C2\SC(N3CCc4ccccc4C3)=NC2=O)cc(OC)c1OC,0,56*,-8,-23,-29
COc1ccc(N(C(=O)CNC(=O)c2ccco2)C(C(=O)NC2CCCCC2)c2cccnc2)cc1 (stereo not drawn),1,38*,2,0,20
Cc1ccc(Cn2ncc3c(N4CCN(c5ccc(C)cc5)CC4)ncnc32)cc1,-1,0,-1,13,10
O=C(CCl)Nc1ncc(S(=O)(=O)c2ccc([N+](=O)[O-])cc2)s1,x,x,u,6,x
Cc1cc(C)c(S(=O)(=O)Nc2ccc(-c3ccc(N4CCCCCC4)nn3)cc2)c(C)c1,-1,x,x,x,3
COc1ccccc1C(=O)NC1CCCc2ccccc21 (stereo not drawn),2,8,2,-5,2
O=S(=O)(Cc1ccccc1)Nn1cnnc1,0,31*,-1,-4,7
O=C(Nc1cccc([N+](=O)[O-])c1)Nc1cnccn1,38*,-1,1,-3,-2
O=C(NC1CCN(Cc2ccc(F)cc2)CC1)c1ccccc1,-1,115*,-5,-15,-20
SMILES,D2 ag-1,D2 antag,D2 ag-2,D2 PAM-1,D2 PAM-2
O=C(CSC1=Nc2ccccc2C2=NC(CCC(=O)NC3CCCCC3)C(=O)N12)Nc1cccc(C(F)(F)F)c1 (stereo not drawn),-1,x,x,x,-6
CCn1c(=O)cc(SCC(=O)NCCCN2CCC(C)CC2)c2ccccc21,0,-1,1,-8,-18
CC(CN(C)C)CN1c2ccccc2Sc2ccccc21 (stereo not drawn),0,76*,0,-33,-21
COc1ccc2ccccc2c1/C=N/NC(=O)c1ccccc1F,3,-3,-7,-13,3
Cc1nn(CC(=O)NCCN2CCOCC2)c(=O)c2ccccc12,0,8,-4,-7,1
CC(=O)Nc1ccc(N2C(=O)c3cccc4c(O)ccc(c34)C2=O)cc1,64*,27,12,18,-8
CCOC(=O)c1cccc(NC(=O)N2Cc3ccccc3Oc3ncccc32)c1,-1,x,x,x,-4
CCOC(=O)C1(Cc2ccccc2)CCN(Cc2cnn(-c3ccccc3)c2)CC1,-1,33*,-5,-17,-18
CCOc1ccc(-c2c(C)nn3c(C)c(C(=O)NC(C)c4ccccc4)cnc23)cc1OCC (stereo not drawn),1,x,x,x,-3
O=C1c2ccccc2C(=O)N1CCCc1nc(-c2ccccn2)no1,0,36*,-3,-3,14
CC(CCc1ccccc1)NCC(O)COc1ccccc1 (stereo not drawn),35*,55*,5,-9,-30
CCc1ccc(S(=O)(=O)c2nnn3c2nc(Nc2ccc(F)cc2)c2cc(Cl)ccc23)cc1,0,x,x,x,8
N/C(=N\OC(=O)c1ccccc1Cl)c1ccc(Cl)cc1,x,x,u,26,x
O=S(=O)(Nc1cccc(S(=O)(=O)N2CCOCC2)c1)c1ccc2c(c1)OCCO2,2,0,-4,2,5
COc1ccc(/C(N)=N/OC(=O)c2ccc(C)c([N+](=O)[O-])c2)cc1OC,-1,-4,-1,2,5
CC(C)Cn1c(N)c(C(=O)COC(=O)c2c(F)cccc2F)c(=O)n(C)c1=O,4,45*,-6,4,-3
CCOc1cc2c(cc1/C=C/c1noc(C)c1[N+](=O)[O-])OC(C)C2 (stereo not drawn),64*,14,-6,-6,3
Cc1ccc(S(=O)(=O)N(C)CC(=O)Nc2cc(C)ccn2)cc1,0,-5,-5,-3,-18
CCCCCCCC(=O)C(C)C(=O)N(C)[C@H](Cc1ccc(OC)cc1)C(=O)N(C)[C@H](C(N)=O)C(C)C (stereo partly drawn),x,x,0,x,x
COc1ccccc1/C=C1\SC(=S)N(CCC(=O)Nc2nnc(C)s2)C1=O,1,31*,1,-7,-6
CCC1(O)CCCC2C3CCC4CC(=O)CCC4(C)C3C(=O)CC21C (stereo not drawn),x,x,0,-1,x
O=C(CNC(=O)c1ccco1)OCc1c(F)cccc1Cl,0,-26,0,-1,41*
c1ccc(Cc2cc[n+](Cc3ccccn3)cc2)cc1,0,42*,-2,-2,9
CCOc1cccc(-c2c(C(=O)N/N=C/c3ccncc3)nnn2-c2nonc2N)c1,-1,-3,4,0,0
CCOc1cc(C=O)ccc1OCCSc1ccc(C)cc1,1,40*,-4,2,-8
Cc1ccc(/C([O-])=C(/C(=S)NCc2ccc3c(c2)OCO3)[n+]2ccc(N(C)C)cc2)c(C)c1,0,2,0,-15,4
Cc1cc(NC(=O)CCC(=O)N(Cc2ccccc2)C2(C(=O)NC3CCCCC3)CCCC2)no1,1,44*,10,-3,2
O=C(CSc1nnc(CNC(=O)c2c(F)cccc2F)o1)NCc1ccco1,1,4,-1,-12,3
